This note sets out measurements from PubChem BioAssay.

Assay [1] in a line: inhibitors of TNFa-induced NFkB p65 translocation, primary screen, imaging, HUVEC, MLSMR starter and 10KST1 sets (AID 438;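 active means inhibition above 20% together with a positive visual image hit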;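 further: compound added about 3h40 before a 20 min TNFalpha stimulation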;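 on inhibition: signal is the nuclear over cytoplasmic p65 intensity ratio per well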). The note with it: HUVEC TNFa-induced p65 nuclear translocation; cell count: measured here: nuclei count (cytotoxicity indicator), at 2.08 µM; inhibition: at 2 µM, stronger effect = higher value, 0% TNFa-plus-vehicle, 100% no-TNFa wells.
The nature of assay [2]: inhibitors of mutant huntingtin aggregation, primary screen, imaging, exon1htt(103Q)mCFP cells, high-content imaging (AID 483;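 active means visual image review flags a hit and inhibition of aggregation exceeds 20%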;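 further: compound exposure lasted 3 days before fixation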;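 on nuclei count: percent of the per-plate median nuclei count of sample wells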). The note with it: exon1htt(103Q)mCFP cell line, aggregate imaging, at 2 µM; inhibition of aggregation: stronger effect = higher value; nuclei count: measured here: cell count, toxicity.
Assay [3] in a line: inhibitors of E-selectin induction by TNFa, primary screen, imaging, HUVEC, immunofluorescence, MLSMR starter and 10KST1 sets (AID 487).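 On inhibition: signal is fraction of cell area covered by stained E-selectin grains.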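 On nuclei count: 100% = median nuclei count of all wells on the same plate.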 The note with it: HUVEC TNFalpha-induced E-selectin immunofluorescence imaging, at 2 µM; inhibition: stronger effect = higher value; nuclei count: measured here: cell number, toxicity.
Assay [4] deals with Voltage-gated potassium channel subunit beta-2 (Rattus norvegicus) (UniProt P62483). Put plainly: KvBeta enzyme negative modulators, primary screen, biochemical, NADPH fluorescence (AID 622;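 active means fluorescence slope higher than the sample average by over 3 SD, cut at about -0.22 in these data, passing the limit was not always enough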;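 further: slope of raw intensity against log time taken from 70 to 1610 s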). To be noted: recombinant KvBeta, 4-cyanobenzaldehyde reduction, at 10 µM, stronger effect = higher value.
Voltage-gated potassium channel subunit beta-2 (Rattus norvegicus), sequence (P62483 whole entry, looked up): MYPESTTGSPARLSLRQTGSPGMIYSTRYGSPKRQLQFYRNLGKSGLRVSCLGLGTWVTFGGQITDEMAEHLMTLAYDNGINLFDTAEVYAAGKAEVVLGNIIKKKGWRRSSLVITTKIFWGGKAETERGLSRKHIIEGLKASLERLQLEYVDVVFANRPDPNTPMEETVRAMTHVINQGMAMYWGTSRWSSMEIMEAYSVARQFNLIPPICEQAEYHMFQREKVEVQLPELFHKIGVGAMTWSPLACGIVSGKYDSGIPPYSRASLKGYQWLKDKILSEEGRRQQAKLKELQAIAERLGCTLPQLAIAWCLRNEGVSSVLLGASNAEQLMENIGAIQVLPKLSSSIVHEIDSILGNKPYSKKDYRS
Assay [5] has the same target. Put plainly: KvBeta positive modulators, primary screen, biochemical, NADPH fluorescence (AID 623;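 active means NADPH fluorescence slope more negative than the mean of all samples by about 3 SD, 99.7% confidence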;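 further: fluorescence intensity change per second fitted from 20 to 320 s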). To be noted: Recombinant KvBeta, NADPH fluorescence decrease slope, 10 min; at 10 µM; stronger effect = lower value.
For assay [6], the target named is Alpha-2C adrenergic receptor (Homo sapiens) (UniProt P18825). Kind of assay: modulators of alpha2C/GIRK thallium flux, primary screen, cell-based, HEK293 alpha2C/GIRK1/2 (AID 624;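 active means fluorescence slope after compound addition differing from the mean of all screened samples at 99.7% confidence, in either direction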;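 further: slope of fluorescence ratio to pre-addition baseline per second over 15 to 24 s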). The note with it: thallium flux BTC fluorescence, at 10 µM, actives lie on both sides.
Alpha-2C adrenergic receptor (Homo sapiens), sequence (P18825 whole entry, looked up): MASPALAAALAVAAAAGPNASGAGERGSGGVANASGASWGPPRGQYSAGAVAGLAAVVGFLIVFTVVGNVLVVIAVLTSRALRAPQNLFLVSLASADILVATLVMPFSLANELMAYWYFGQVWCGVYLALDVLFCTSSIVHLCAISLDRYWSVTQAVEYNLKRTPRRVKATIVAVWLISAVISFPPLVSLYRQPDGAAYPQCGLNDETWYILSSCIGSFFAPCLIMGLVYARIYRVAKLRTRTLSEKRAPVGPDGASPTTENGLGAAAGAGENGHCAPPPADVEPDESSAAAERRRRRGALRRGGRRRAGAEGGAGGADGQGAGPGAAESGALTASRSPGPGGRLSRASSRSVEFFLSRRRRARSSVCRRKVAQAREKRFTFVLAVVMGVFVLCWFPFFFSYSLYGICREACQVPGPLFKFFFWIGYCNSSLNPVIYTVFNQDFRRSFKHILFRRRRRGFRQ
A short description of assay [7]: inhibitors of Sendai virus-induced IRF3 signaling, primary screen, TLR/RLR signaling modifier project, cell-based, Sendai virus stimulus, luciferase, 10K MLSCN set (AID 602276;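 active means inhibition at or above 50% at 10 µM; inactive means inhibition below 50%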;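 further: firefly luciferase from ISG56 promoter only with Renilla not read in this screen; 0% = Sendai virus plus DMSO and 100% = medium plus DMSO without virus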). To be noted: HEK293 RL24 IRF3 luciferase reporter, at 10 µM, stronger effect = higher value.
A short description of assay [8]: inhibitors of poly I:C-induced TLR3 signaling, primary screen, cell-based, poly I:C stimulus, luciferase, 10K MLSCN set (AID 602277;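 active means inhibition of the reporter signal at or above 50%; inactive means inhibition below 50%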). The note with it: HEK293-TLR3 RL24 IRF3 luciferase reporter, at 10 µM, stronger effect = higher value.

Structures are written as SMILES. The source made the active and inactive calls.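 How the source made its calls, unless noted: active means visually confirmed hit in the image check and inhibition above 20%; inconclusive means visually confirmed hit but inhibition not above 20%; inactive means no visual hit in the image check.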

For `O=c1c2ccccc2nc(SCc2cn3ccsc3n2)n1-c1ccc(F)cc1`, the cell count in assay [1] is 607. Further, the inhibition in assay [1] was 6.1% (inactive); in assay [3] it was 59.6% (active); in assay [7], 23.9% (inactive); in assay [8], 22.8% (inactive). In assay [2], the inhibition of aggregation was 9% (inactive). Also, the nuclei count amounted to 103% in assay [2] and 71.6% in assay [3]. Also, the fluorescence slope in assay [4] is -0.626 (inactive). In addition, the NADPH fluorescence slope in assay [5] was 1.8e-05 (inactive). For the same molecule, the slope in assay [6] is 0.00521 (inactive).
`Cc1ccnc(NC(=O)C2CCCN(S(=O)(=O)c3cnc[nH]3)C2)c1` (centres undefined): the cell count in assay [1] was 526. Moreover, the inhibition in assay [1] was -2.4% (inactive); in assay [3], -81.7% (inactive); in assay [7] it was -13.6% (inactive); in assay [8], 7.28% (inactive). Moreover, in assay [2], the inhibition of aggregation was 39.4% (active). For the same molecule, the results for the nuclei count in assay [2] and in assay [3] were 84.3% and 110%, respectively. In assay [4], the fluorescence slope was -0.564 (inactive). Further, in assay [5], the NADPH fluorescence slope was -2.6e-05 (inactive). Further, in assay [6], the slope was 0.00685 (inactive).
With `CCOC(=O)c1ccc(-n2c(C)nc3c(cnn3-c3ccccc3C)c2=O)cc1`, the cell count in assay [1] came to 654. Further, the inhibition is 6.9% (inactive) in assay [1], 11.9% (inactive) in assay [3], -2.92% (inactive) in assay [7] and 3.65% (inactive) in assay [8]. For the same molecule, the inhibition of aggregation in assay [2] was -46.9% (inactive). Further, the nuclei count in assay [2] worked out at 102%; in assay [3] it was 108%. Moreover, the fluorescence slope in assay [4] was -0.543 (inactive). In assay [5], the NADPH fluorescence slope is -6.1e-06 (inactive). The slope in assay [6] was 0.00553 (inactive).
Regarding `O=C(O)c1ccc2noc(-c3ccccc3)c2c1`, the cell count in assay [1] came to 755. Besides, the inhibition was -8.7% (inactive) in assay [1], -15% (inactive) in assay [3], -20.8% (inactive) in assay [7] and -49.6% (inactive) in assay [8]. Moreover, the inhibition of aggregation in assay [2] is 16.9% (inactive). Further, the nuclei count in assay [2] amounted to 103%; in assay [3] it was 123%. The fluorescence slope in assay [4] is -0.378 (inactive). Further, the NADPH fluorescence slope in assay [5] is -3.4e-05 (inactive). Moreover, the slope in assay [6] was 0.00344 (inactive).
`O=C(N1CCN(c2ccccc2F)CC1)C12CC3CC(CC(C3)C1)C2`: the cell count in assay [1] was found to be 242. The inhibition in assay [1] was 3.4% (inactive); in assay [3], 17.9% (inactive); in assay [7] it was 7.35% (inactive); in assay [8], 14.4% (inactive). In addition, the inhibition of aggregation in assay [2] was -2.5% (inactive). For the same molecule, the nuclei count came out at 99.4% in assay [2] and 95% in assay [3]. In addition, in assay [4], the fluorescence slope was -0.387 (inactive). Moreover, the NADPH fluorescence slope in assay [5] is 2.5e-05 (inactive). For the same molecule, the slope in assay [6] was 0.00709 (inactive).
For the molecule `CCOC(=O)CSc1nn(C)c(=S)s1`, the cell count in assay [1] turned out to be 723. Further, the inhibition in assay [1] was 0.6% (inactive); in assay [3], -19.1% (inactive); in assay [7], 3.99% (inactive); in assay [8] it was 21.1% (inactive). Moreover, the inhibition of aggregation in assay [2] is -4.4% (inactive). The figures for the nuclei count in assay [2] and in assay [3] were 108% and 104%, respectively. In assay [4], the fluorescence slope was -0.573 (inactive). Further, the NADPH fluorescence slope in assay [5] is -1.7e-05 (inactive). The slope in assay [6] was 0.00733 (inactive).
Regarding `NC(=O)c1c(NC(=O)Cc2cccs2)sc2c1CCC2`, the cell count in assay [1] stood at 537. Further, the inhibition in assay [1] is -17.1% (inactive); in assay [3], -43% (inactive); in assay [7], -14.3% (inactive); in assay [8], -35.7% (inactive). The inhibition of aggregation in assay [2] is 12.6% (inactive). Further, the nuclei count came out at 109% in assay [2] and 150% in assay [3]. The fluorescence slope in assay [4] is -0.483 (inactive). Moreover, the NADPH fluorescence slope in assay [5] is -6.1e-05 (inactive). Also, in assay [6], the slope was 0.00572 (inactive).
For `COC(=O)[C@H](CCSC)NC(=O)Nc1cc(C)ccc1C`, the cell count in assay [1] was 476. For the same molecule, the inhibition in assay [1] was -7.4% (inactive); in assay [3], -5.7% (inactive); in assay [7] it was 11.7% (inactive); in assay [8] it was 31% (inactive). Moreover, the inhibition of aggregation in assay [2] was 7.6% (inactive). The nuclei count in assay [2] worked out at 90.6%; in assay [3] it was 86.5%. In addition, the fluorescence slope in assay [4] is -0.616 (inactive). The NADPH fluorescence slope in assay [5] was -3.2e-05 (inactive). In assay [6], the slope is 0.00712 (inactive).
Take `COc1ccccc1-c1cc(C(=O)Nc2cc(C)nn2-c2ccccc2)no1`: the cell count in assay [1] came out at 478. For the same molecule, the inhibition is -9.3% (inactive) in assay [1], 4.5% (inactive) in assay [3], -1.99% (inactive) in assay [7] and 16% (inactive) in assay [8]. Also, the inhibition of aggregation in assay [2] was -24.6% (inactive). Also, the nuclei count is 111% in assay [2] and 109% in assay [3]. In addition, in assay [4], the fluorescence slope was -0.381 (inactive). Also, the NADPH fluorescence slope in assay [5] was -2e-05 (inactive). Moreover, the slope in assay [6] is 0.00489 (inactive).
With `O=C(Nc1ccc(S(=O)(=O)N2CCCCCC2)cc1)c1ccco1`, the cell count in assay [1] was 355. For the same molecule, the inhibition is 1.5% (inactive) in assay [1], -32.3% (inactive) in assay [3], -8.22% (inactive) in assay [7] and -19.4% (inactive) in assay [8]. Besides, in assay [2], the inhibition of aggregation is 12.9% (inactive). In addition, the nuclei count in assay [2] was 105%; in assay [3], 126%. Besides, the fluorescence slope in assay [4] is -0.434 (inactive). Also, in assay [5], the NADPH fluorescence slope is -6.7e-05 (inactive). Also, the slope in assay [6] was 0.00521 (inactive).
On to `CCSc1nnc(-c2ccc(OC)cc2)o1`, for which the cell count in assay [1] stood at 651. The inhibition is 11.1% (inactive) in assay [1], 61.5% (inactive) in assay [3], -34% (inactive) in assay [7] and -118% (inactive) in assay [8]. Also, the inhibition of aggregation in assay [2] was 0% (inactive). The figures for the nuclei count in assay [2] and in assay [3] were 99.1% and 106%, respectively. Besides, in assay [4], the fluorescence slope was -0.242 (inactive). Further, in assay [5], the NADPH fluorescence slope is -1.2e-05 (inactive). Also, the slope in assay [6] is 0.00568 (inactive).
As for `Cc1ccc(C)c(N2CCN(Cc3nnnn3C3CCCCC3)CC2)c1`, the cell count in assay [1] stood at 458. Moreover, the inhibition in assay [1] is -4.4% (inactive); in assay [3] it was -49.3% (inactive); in assay [7], 11.6% (inactive); in assay [8], 34.8% (inactive). Further, in assay [2], the inhibition of aggregation was -7.6% (inactive). Further, the nuclei count in assay [2] was 123%; in assay [3] it was 112%. The fluorescence slope in assay [4] was -0.626 (inactive). Also, the NADPH fluorescence slope in assay [5] is -2.5e-05 (inactive). For the same molecule, in assay [6], the slope was 0.00597 (inactive).
Regarding `Cc1cc(NC(=O)CSc2nnc(COc3cccc(C)c3C)n2Cc2ccco2)no1`, in assay [1], the cell count is 363. For the same molecule, the inhibition is -8.7% (inactive) in assay [1], -60.4% (inactive) in assay [3], 4.7% (inactive) in assay [7] and 11.9% (inactive) in assay [8]. The inhibition of aggregation in assay [2] was 7.4% (inactive). In addition, the nuclei count in assay [2] came to 93%; in assay [3] it was 101%. Moreover, in assay [4], the fluorescence slope is -0.6 (inactive). Also, the NADPH fluorescence slope in assay [5] is -6.6e-06 (inactive). Besides, in assay [6], the slope is 0.00725 (inactive).
In the case of `O=C(CSc1nc2cc(Cl)ccc2s1)N1CCN(C(=O)c2ccco2)CC1`, in assay [1], the cell count was 725. Moreover, the inhibition in assay [1] is 2.4% (inactive); in assay [3], -126% (inactive); in assay [7], 21.6% (inactive); in assay [8], 27.6% (inactive). In addition, the inhibition of aggregation in assay [2] is 15.7% (inactive). Further, the nuclei count in assay [2] came to 97.9%; in assay [3], 141%. Besides, in assay [4], the fluorescence slope is -0.482 (inactive). For the same molecule, the NADPH fluorescence slope in assay [5] was -5.8e-05 (inactive). Also, the slope in assay [6] is 0.00555 (inactive).
